In general, inhibition refers to the drop in the measured response relative to a control, in per cent.

Activity calls are given as the source filed them.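 How the source made its calls: active means inhibition above the hit cutoff set in the earlier primary screen (cut at about 27% in these data); inactive means the rest.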

In this assay the target is Protein phosphatase methylesterase 1 (Homo sapiens) (UniProt Q9Y570). As to the kind of experiment: human PME-1 methylesterase inhibition confirmation – biochemical, fluorescence polarization, FP-Rh probe, triplicate (AID 2171).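 Further: 0% = enzyme with DMSO and 100% = wells lacking PME-1.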 The note with it: recombinant PME-1, FP-Rh probe fluorescence polarization; at 5.9 µM; active compounds read high. In general terms: Fluorescence polarisation rises when a labelled molecule tumbles more slowly, as on binding a larger partner.
Chain of Protein phosphatase methylesterase 1 (Homo sapiens) (Q9Y570 whole entry, looked up): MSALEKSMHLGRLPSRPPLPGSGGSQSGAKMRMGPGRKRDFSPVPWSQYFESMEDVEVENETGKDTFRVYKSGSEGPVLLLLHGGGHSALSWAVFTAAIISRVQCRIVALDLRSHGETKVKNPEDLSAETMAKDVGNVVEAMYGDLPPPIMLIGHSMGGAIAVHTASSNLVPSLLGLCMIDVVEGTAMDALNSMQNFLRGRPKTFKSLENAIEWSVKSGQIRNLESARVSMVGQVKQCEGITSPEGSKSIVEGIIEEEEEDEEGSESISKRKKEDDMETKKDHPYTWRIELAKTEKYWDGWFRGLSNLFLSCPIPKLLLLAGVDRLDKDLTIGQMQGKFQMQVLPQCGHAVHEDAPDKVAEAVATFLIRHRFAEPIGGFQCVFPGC
Consider `CSc1nsc(/C=C/Nc2ccc(O)cc2C)c1C#N`, for which the inhibition was -1.46% (inactive). For `O=c1[nH]n2c(=O)c3c([nH]c2c1N=Nc1cccc(C(F)(F)F)c1)CCCC3`, the inhibition is 60.6% (active). The result for `Oc1c(Br)cc(C=Nc2ccc3nc(-c4ccccc4)[nH]c3c2)c(O)c1Br` reads 5.82% (inactive). The result for `Cc1cc(N/N=C/c2ccc(O)c(C)c2O)nc(-c2ccccc2O)n1` reads 27.9% (active); that for `On1onc2c3cc(-c4ccccc4)nc3ccc21`, 49.3% (active); that for `O=C(O)c1cccc(-c2ccc(/C=N/Nc3ccc([N+](=O)[O-])cc3)o2)c1`, 31.7% (active). The result for `COc1cc(/C=N\Nc2nc3ccccc3o2)cc(OC)c1OC` reads 31.4% (active). With `COc1ccccc1N1CCN(C(=O)C2CCN(S(=O)(=O)c3ccc(C)cc3)CC2)CC1`, the inhibition is 15.3% (inactive). The value for `Cc1cc(NS(=O)(=O)c2ccc(Nc3nc(-c4sc(NC(=O)c5ccccc5)nc4C)cs3)cc2)no1` was 70.6% (active); that for `Cc1cc2c(N)cccc2nn1` was 7.9% (inactive). Take `COc1ccccc1NC(=O)CCC(=O)Nc1nnc(C(F)(F)F)s1`: the inhibition is 4.64% (inactive). The result for `Cc1[nH]c2c(C)cccc2c1CCNC(=O)c1ccc2c(c1[N+](=O)[O-])C(=O)c1ccccc1C2=O` reads 75.1% (active); that for `COc1ccc(NS(=O)(=O)c2ccc(N/N=C(\C)c3ccncc3)c([N+](=O)[O-])c2)cc1`, 26.3% (active); that for `CCOc1cc(/C=N/NC(=O)c2cccc([N+](=O)[O-])c2)ccc1OS(=O)(=O)c1ccccc1`, 19.9% (inactive). Take `Nc1ccc(Nc2nc3ccccc3[nH]2)cc1`: the inhibition is 43.7% (active). For `COc1ccc(-c2cc(-c3c(O)c(OC)c4occc4c3OC)[nH]n2)cc1`, the inhibition was 19.9% (inactive). The result for `CCN(CC)c1ccc(/C=N/NC(=O)c2cccc(S(=O)(=O)Nc3ccccc3OC)c2)c(O)c1` reads 25.8% (inactive); that for `COc1ccc(NC(=O)c2c[nH]n3c(=O)cc(C4CCN(C(=O)OC(C)(C)C)CC4)nc23)cc1Cl`, 25.1% (inactive). The value for `COC(=O)c1ccc(Sc2ccccc2NS(=O)(=O)c2ccc(C)cc2)nc1` was 25.9% (inactive); that for `COc1cc2c(C#N)c(N3CCc4ccccc4C3)nc(N)c2c(N)n1` was 32.4% (active); that for `Brc1ccc(-c2ccc(C3Nc4cccc5cccc(c45)N3)o2)cc1` was 24.1% (inactive).

As for `Oc1ccc(/C=C/c2ccc3cccc(O)c3n2)cc1Br`, the inhibition was 23.9% (inactive). The value for `O=C(c1cccs1)N1CCC(c2nc3c(nnn3Cc3ccccc3Cl)c(=O)[nH]2)CC1` was 25.4% (inactive).

For `COc1cc2[nH]c3c(N4CCN(c5ccc(Cl)cc5)CC4)ncnc3c2cc1OC`, the inhibition was 74.9% (active). The value for `COc1ccc(Nc2nc(NN)nc(C)c2[N+](=O)[O-])cc1` was 17.7% (inactive). The result for `COc1ccc(-c2sc(Nc3ccc(F)c(F)c3F)nc2CCC(=O)NN)cc1` reads 24.1% (inactive). The result for `Cc1ccc(Nc2c([N+](=O)[O-])ccc3c2=NC2(CCCCC2)N=3)cc1` reads 44.3% (active); that for `COc1cc(/C=N/NC(=O)c2cc3c(ccc4ccccc43)o2)cc(OC)c1O`, 29% (active). For the compound `CCOc1ccc(N=Nc2c(=O)[nH]n3c(=O)c4c([nH]c23)CCCC4)cc1`, the inhibition is 24.8% (inactive). The value for `O=C1NN(c2ccc(Cl)c(Cl)c2)C(=O)/C1=C/c1cccc(OC(=O)c2cccs2)c1` was 8.75% (inactive); that for `CCCN(CCC)CCCNC(=O)c1cn(CC)c2ccc(S(=O)(=O)N(C)C3CCCCC3)cc2c1=O` was 50.9% (active); that for `COc1cc(/C=N/Nc2nc(-c3ccc(S(=O)(=O)N(C)C)cc3)cs2)ccc1O` was 19.7% (inactive). The result for `Cc1csc(NC(=O)c2sc3nc(-c4cccs4)ccc3c2N)n1` reads 42.6% (active). The result for `Cc1cc(C(C#N)c2ccc(Cl)cc2)c(Cl)cc1NC(=O)c1cc(I)cc(I)c1O` (stereo not given) reads 47.6% (active); that for `COc1ccccc1/C=C/C=N/n1c(-c2cc(-c3ccccc3)n[nH]2)n[nH]c1=S`, 23.4% (inactive). Take `CSc1ccccc1C(=O)NCCCn1ccnc1`: the inhibition is 5.36% (inactive). The value for `CCN(CC)c1ccc(S(=O)(=O)N2CCOCC2)cc1NC(=O)CN1CCN(Cc2ccccc2)CC1` was 72.3% (active). The result for `C/C(=N\NC(=O)c1ccc(N/N=C(\C)c2ccc(O)cc2)cc1)c1ccc(O)cc1` reads 43.4% (active); that for `CCn1c(CSc2nnc(-c3ccncc3)n2C)nc2cc(C(=O)O)ccc21`, 51.5% (active). The value for `N#C/C(=C/c1ccc(N2CCCC2)c([N+](=O)[O-])c1)c1nc2ccccc2[nH]1` was 30.9% (active).

The record behind these values is PubChem BioAssay.
